Assay outcomes deposited in PubChem BioAssay by National Center for Advancing Translational Sciences (NCATS).
HEK293 tox = Cytotoxic Profiling in HEK 293 Cell Line of Diverse Libraries Using Quantitative High-Throughput Screening; HEK 293 viability, ATP luminescence (CellTiter-Glo), 48-72 h; Potency, µM (highest dose often 115 µM), for the others: top-dose activity change, negative = cytotoxicity, most hits filed as inhibitors; actives 6.6% (n = 94,000); AID 1345083, 2018; further: potency means the concentration at half of the fitted maximal effect; nearly all actives have a fitted effect of over 60% in size
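Viability of HEK 293 cells, plated at 250 cells/well, was judged by cellular ATP after compound treatment for 48 or 72 hr. Luminescence was imaged 10 min after CellTiter-Glo addition at room temperature.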
3T3 cytotox = Cytotoxic Profiling in NIH 3T3 Cell Line of Diverse Libraries Using Quantitative High-Throughput Screening; AID 1345082, 2018; NIH 3T3 viability, CellTiter-Glo ATP luminescence, 48-72 h; Potency, µM (titrated, usually from 96.7 µM), for inactives: at the top dose activity change, negative = cytotoxicity, actives largely listed as inhibitors; actives 4.3% (n = 94,000); further: potency means the concentration at half of the fitted maximal effect; nearly all actives have a fitted effect of over 55% in size
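ATP-dependent luminescence (CellTiter-Glo) served as the viability signal for NIH 3T3 cells treated with compound for 48 or 72 hr at 37 °C.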
Luciferase inh = Firefly luciferase inhibition profiling of diverse chemical library using quantitative high-throughput screening | actives 2.5% (n = 76,000) | Potency, µM (titrated, usually from 115 µM), usual class: inhibitors | Luciferin 4-monooxygenase (Photinus pyralis), P08659 | AID 1347043, 2019 | purified P. pyralis luciferase, luminescence, biochemical; further: potency means the concentration at half of the fitted maximal effect; nearly all actives have a fitted effect of over 65% in size
Target sequence (P08659 whole entry, looked up): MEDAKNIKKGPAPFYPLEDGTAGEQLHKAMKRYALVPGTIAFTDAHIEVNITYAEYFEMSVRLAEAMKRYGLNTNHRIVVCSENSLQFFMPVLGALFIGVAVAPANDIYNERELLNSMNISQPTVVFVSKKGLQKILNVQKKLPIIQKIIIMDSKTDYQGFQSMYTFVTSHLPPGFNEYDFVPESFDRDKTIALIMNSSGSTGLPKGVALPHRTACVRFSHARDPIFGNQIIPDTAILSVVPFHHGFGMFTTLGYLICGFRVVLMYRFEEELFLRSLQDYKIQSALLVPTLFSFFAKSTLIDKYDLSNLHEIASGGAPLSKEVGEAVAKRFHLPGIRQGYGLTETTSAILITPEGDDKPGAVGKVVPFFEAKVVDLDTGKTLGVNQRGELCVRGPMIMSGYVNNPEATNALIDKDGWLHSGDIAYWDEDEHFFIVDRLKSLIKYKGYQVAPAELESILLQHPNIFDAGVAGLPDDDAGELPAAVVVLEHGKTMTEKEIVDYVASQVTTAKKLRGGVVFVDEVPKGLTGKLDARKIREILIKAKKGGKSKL
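Inhibitors were tested against purified firefly luciferase in a biochemical, low-substrate format (both substrates at 10uM) and luminescence measured with a CCD imager.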
IP6K1 inh = Primary qHTS assay for small molecule inhibitors of Inositol hexaphosphate kinase 1 (IP6K1); Inositol hexakisphosphate kinase 1 (Homo sapiens), Q92551; IP6K1 kinase, ADP-Glo luminescence, 2 h; active compounds read low; activity change, % (series mostly up to about 58 µM); actives 0.81% (n = 140,000); in the data active means activity change below about -25%
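ADP-Glo luminescence measures ADP made by human IP6K1 during a 2 h RT reaction with ATP/IP6 (mix at 1.3 mM/130 uM); top library doses 57.5 and 19.1 uM final.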
SNCA expr inh = Primary qHTS assay for inhibitors of alpha-synuclein gene (SNCA) expression; HEK-293 SNCA-luciferase knock-in, luminescence, 24 h; actives 0.17% (n = 140,000); Potency, µM (highest dose often 57.2 µM), without a hit: at the highest dose activity change, negative = inhibition, usual class: inhibitors;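 further: potency means the concentration at half of the fitted maximal effect; plate controls were DMSO cells for no effect and cell-free wells for full effect; nearly all actives have a fitted effect of over 45% in size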
SNCA viab count = GF-AFC viability counterscreen for inhibitors of alpha-synuclein gene (SNCA) expression. HEK-293-SNCA-luc viability, GF-AFC fluorescence, 24 h. Potency, µM (highest dose often 57.1 µM), without a hit: at the top dose activity change, negative = cytotoxicity, usual class: cytotoxic. actives 0.12% (n = 150,000). AID 1671193, 2021;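 further: potency means the concentration at half of the fitted maximal effect; 0% = DMSO-treated cells and -100% = medium-only wells without cells; nearly all actives have a fitted effect of over 30% in size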
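Cytotoxicity counterscreen: after 24 h compound treatment of genome-edited SNCA-luciferase HEK-293 cells, live-cell protease substrate GF-AFC read by fluorescence after 30 min; activity scaled between DMSO (0%) and medium-only (-100%), curves Hill-fitted.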
* hit, by the source's call; i = inactive; ? = inconclusive; . = no result shown; [ ] = dose if it differs, or a comment. Sampled rows, rich in hits. Any-hit rate of the full collection: about 7.3%. Unless noted, the call rests on the fitted dose curve; in most records, active means well fitted curve in the direction sought with a large enough effect; inconclusive means small, poorly fitted or top-dose-only effect, or another doubt; inactive means no such curve, though single readings can be large; an effect the other way counts as inactive or inconclusive. Unless noted, on the % scale 0 is the no-effect control and ±100 the full control effect.

SMILES | HEK293 tox | 3T3 cytotox | Luciferase inh | IP6K1 inh | SNCA expr inh | SNCA viab count
Cc1cccc(NC(=O)CC2CCCN(c3cnn(CC4CC4)c(=O)c3)C2)c1 (configuration not stated) | ? | 25.1µM* | i | 10.9 | -28.1% | -11.6%
COc1ccc(C(=O)N2CCCC3(C2)C(=NC2CCCCC2)NC(=O)N3c2cc(F)cc(F)c2)cc1 (configuration not stated) | i | -8.2% | . | -17.2 | -12.2% | 0.0%
Cc1ccc(C(O)Cn2ccn3nc(-c4ccc(F)cc4)cc3c2=O)cc1 (configuration not stated) | 9.5% | i | i | 1.6 | -9.7% | 4.7%
Cc1ccc2c(n1)N(C)[C@H](CO)CCN(Cc1ccc(F)cc1)C2 | -18.3%[172 µM] | -12.9%[174 µM] | i | -2.7 | 8.5%[87.6 µM] | -6.1%[87.6 µM]
CCN1C(=O)C2CC3(CCN(C(=O)NC)CC3)CN2C1=O (configuration not stated) | 1.8% | -6.3% | i | 8.3 | 3.6% | 6.9%
CC1=C[C@@H](CN2CCN(C)CC2)[C@H](C(C)C)C[C@H]1Cc1nnc(-c2ccccc2F)o1 | 44.7µM* | ? | i | -5.7 | -1.2%[87.6 µM] | ?
Cc1ccc2c(n1)N(C)[C@H](CO)CCN(CC1CCCCC1)C2 | 44.7µM* | ? | i | -1.1 | 10.4%[87.6 µM] | 5.5%[87.6 µM]
c1ccc(C2(c3ccccc3)CCCN(Cc3cscn3)C2)cc1 | 39.8µM* | ? | i | 19.9 | -4.0% | 1.8%
O=C(Nc1ccccc1)N1Cc2[nH]cnc2C[C@H]1c1nc(-c2ccc(Cl)cc2)no1 | 100µM* | ? | 44.7µM* | 11.1 | -7.5%[87.6 µM] | ?
O=C(N[C@H]1CO[C@H]2[C@@H]1OC[C@@H]2Nc1nccc(-c2ccc(-c3ccccc3)cc2)n1)c1ccccc1 | 10µM* | ? | i | -1.8 | -19.0% | -23.1%
COC(=O)[C@@H]1Cc2c([nH]c3ccccc23)[C@H]2C[C@@H](NCCNC(C)=O)C[C@@H](c3ccc(C(C)C)cc3)N21 | 12.6µM* | 28.2µM* | i | -4.2 | ? | -19.3%
CN(C)c1ccc(C(=O)N[C@H]2CO[C@H]3[C@@H]2OC[C@@H]3Nc2nccc(-c3cccs3)n2)cc1 | 44.7µM* | ? | ? | -11.8 | -27.7% | -18.1%
CC(C)c1nc2c(c(-c3ccc(O)cc3)n1)CCN(Cc1ccc(F)cc1)CC2 | ? | ? | i | 3.9 | 6.1% | -24.3%
CCOC(=O)C1(Cc2cccc(C(F)(F)F)c2)CCN(Cc2cc(C(C)C)n[nH]2)CC1 | 25.1µM* | ? | i | -3.5 | -20.0% | -8.0%
CC1(C(=O)O)CCN(C(=O)c2ccc(F)cc2)CC1 | i | i | . | -1.2 | 9.6%[87.6 µM] | 3.9%[87.6 µM]
Cn1ncc2c(C(=O)NCc3cccc(C(F)(F)F)c3)cc(-c3ccsc3)nc21 | 28.2µM* | ? | . | -11.5 | ? | -20.6%
CN(C)S(=O)(=O)N1CCCC(c2nc(-c3cnccn3)no2)CCNC(=O)CC1 (configuration not stated) | -6.5% | -1.6% | i | 39.5 | -9.3% | 9.1%
COc1ccccc1-c1cc2c(ccn2C)c(C(=O)NCc2c(C)cc(C)[nH]c2=O)n1 | ? | ? | i | 7.0 | 18.4%[87.6 µM] | -8.5%[87.6 µM]
O=C(NCc1ccccc1)C1CCCN(c2ccnc3ccnn23)C1 (configuration not stated) | 100µM* | ? | . | 13.2 | 32.2%[87.6 µM] | -20.1%[87.6 µM]
CCc1cccc(NC(=O)c2sc3nc[nH]c(=O)c3c2C)c1 | . | . | . | 18.1 | 22.2% | 0.7%
CCCC(C)NC(=O)C1CCCN1C(=O)c1cccc(-c2cccnc2)c1 (configuration not stated) | -17.1% | -26.9% | . | -0.3 | . | .
COCCc1noc(-c2ccccc2OC2CNC2)n1 | -1.1% | -22.4% | i | -13.7 | -1.9% | 1.3%
O=C1CCC2(C(=O)N3CCOCC3)CCCC=C2N1c1ccccc1 (configuration not stated) | i | i | . | -4.0 | 13.8% | 2.7%
COc1ccccc1Nc1ccnc(N2CCCC(C(=O)NC3CC3)C2)n1 (configuration not stated) | ? | ? | . | 15.0 | -15.7% | 8.4%[12.5 µM]
Cn1c([C@H]2CCN(Cc3ccc(Cl)cc3)C2)nc2ccccc21 | ? | 100µM* | i | -1.7 | 3.1%[87.6 µM] | -20.7%[87.6 µM]
SMILES | HEK293 tox | 3T3 cytotox | Luciferase inh | IP6K1 inh | SNCA expr inh | SNCA viab count
Cc1ccc(-c2cccc(CN3CCCC3C(=O)N(C)C)c2)cc1Cl (configuration not stated) | ? | ? | . | 19.9 | . | .
O=C(c1ccc(Cl)cc1)N1CC(CO)C2(CCNCC2)C1 (configuration not stated) | ? | -29.3% | i | 17.1 | 13.9% | -4.2%[12.5 µM]
CC(=O)Nc1cccc(-c2cc3c(ccn3CC3CCN(C)CC3)c(N3CCOCC3)n2)c1 | -28.5% | ? | i | -8.1 | ? | 1.1%
Cc1ccc(F)cc1S(=O)(=O)N[C@@H]1CCN(Cc2ccc(OC(C)C)cc2)C1 | . | . | . | -1.0 | . | 9.47µM*
COc1ccc(C(=O)N2CCC3(CC2)NC(=O)N(Cc2ccc(C)cc2)C3=O)cc1OC | -0.5% | -0.1% | i | -0.1 | -13.2% | -4.9%
CCOC(=O)c1cnc2c(C)cc(C)cc2c1NCCN1CCOCC1 | . | . | . | -6.9 | -27.8% | -13.4%
NC(=O)Cc1c[nH]c2ncc(-c3cccc(N4CCOCC4)c3)cc12 | -8.2%[172 µM] | 100µM* | i | -21.4 | -11.5%[87.6 µM] | 7.4%[87.6 µM]
CSc1ccc(-c2cccc(C(=O)NCCNC(=O)c3ccccc3C)c2)cc1 | 25.1µM* | -42.3% | . | 3.4 | 21.0% | 1.8%[12.5 µM]
CN(C)Cc1cn([C@H]2CO[C@H]3[C@@H]2OC[C@H]3OC(=O)Nc2ccc(C(C)(C)C)cc2)nn1 | ? | ? | 70.8µM* | -3.7 | 30.8%[87.6 µM] | 0.6%[87.6 µM]
COc1ccc(-c2ccc(C(=O)N[C@@H]3COCC[C@H]3OC)o2)cc1 | -19.7% | -29.3% | 35.5µM* | -19.7 | 76.9% | -6.4%
CN(C)c1ccc(CN2CCNc3cc(-c4ccccc4)ncc3C2)cc1 | ? | ? | i | -9.4 | 13.5%[87.6 µM] | ?
Cc1ccc(CN2Cc3[nH]cnc3C[C@H]2C(=O)NCc2ccc(C(F)(F)F)cc2)cc1 | 70.8µM* | 100µM* | i | -6.1 | -12.0%[87.6 µM] | -16.2%[87.6 µM]
CCn1cc(CN2C[C@@H](CO)[C@H](NC(=O)C3CC3)C2)cn1 | -1.7% | -13.9% | i | -2.6 | -0.4% | 3.1%
